This excerpt belongs to a sample that is enriched for hits.
IL-1B inflam inh – blocks inflammasome-driven IL-1 beta release; THP-1 LPS/ATP IL-1B secretion, AlphaLISA, 16 h; hits give low values; activity change, % at 57.5 µM; 360,000 tested, 4.7% active; AID 743279; in the data active = activity change below about -50%; inconclusive = mostly about -30% to -49%
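Secreted IL-1B measured by AlphaLISA bead assay after 16 h compound exposure of THP-1 cells; compounds (final up to 57.5 uM) added 1 h before LPS (250 ng/mL) and ATP (1.25 mM) stimulation; lower signal means less secretion.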
HT1080 IDH1KD tx – kills HT-1080 cells with IDH1 knockdown. Potency, µM (titrated, usually from 46.1 µM), for the others: top-dose activity, negative = toxicity, actives largely listed as cytotoxic. HT-1080 IDH1 knockdown viability, ATP luminescence, 48 h. 360,000 tested, 2% active. AID 686971;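 also: potency is read from the fitted curve at half-maximal effect; 0% = DMSO wells and -100% = cell-free medium wells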
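In this qHTS, HT-1080 cells depleted of IDH1 are exposed for 48 h at 37 °C to compound titrations. Toxicity is scored from CellTiter-Glo luminescence, with DMSO as full viability and medium alone as none.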
ALOX12 inh – inhibitors of human 12S-lipoxygenase ALOX12; 580,000 tested, 1.1% active; P18054; Potency, µM (titrated, usually from 108 µM), inactives show at the top dose activity change, negative = inhibition, hits mostly inhibitors; purified 12hLO, xylenol orange hydroperoxide absorbance; also: potency is read from the fitted curve at half-maximal effect
Target sequence (P18054 whole entry, looked up): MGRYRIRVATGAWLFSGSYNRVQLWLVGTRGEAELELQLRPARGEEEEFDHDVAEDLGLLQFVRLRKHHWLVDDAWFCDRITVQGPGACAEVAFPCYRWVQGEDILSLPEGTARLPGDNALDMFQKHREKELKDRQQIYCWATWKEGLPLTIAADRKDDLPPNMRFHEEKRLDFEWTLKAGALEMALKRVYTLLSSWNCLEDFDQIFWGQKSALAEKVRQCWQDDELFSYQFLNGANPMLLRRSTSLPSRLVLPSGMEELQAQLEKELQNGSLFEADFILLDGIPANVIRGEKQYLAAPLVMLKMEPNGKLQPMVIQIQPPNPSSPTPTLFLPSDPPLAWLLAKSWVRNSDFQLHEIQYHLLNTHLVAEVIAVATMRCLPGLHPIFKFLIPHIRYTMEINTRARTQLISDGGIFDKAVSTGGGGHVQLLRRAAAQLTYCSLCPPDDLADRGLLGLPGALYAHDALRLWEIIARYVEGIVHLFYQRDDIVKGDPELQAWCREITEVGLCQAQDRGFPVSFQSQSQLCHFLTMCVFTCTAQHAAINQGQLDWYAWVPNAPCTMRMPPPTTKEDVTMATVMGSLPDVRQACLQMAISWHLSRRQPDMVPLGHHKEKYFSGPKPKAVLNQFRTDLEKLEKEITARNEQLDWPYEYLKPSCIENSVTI
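Purified human 12hLO (150 nM final) in 25 mM Hepes, 0.01% Triton X-100, pH 7.0 was preincubated 15 min at room temperature with compound. Then 40 uM arachidonic acid was added, 30 min. Hydroperoxide was read by Fe-XO absorbance ratio 573/405 nm.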
DT40 TDP1 CPT – DT40-hTDP1 cell growth loss with CPT; Potency, µM (series often up to 46.2 µM), inactives show at the top dose activity change, negative = growth inhibition, usual class: inhibitors; 420,000 tested, 12% active; chicken DT40 Tdp1-/-;hTDP1 cells + 20 nM CPT, ATP luminescence, 48 h; also: potency is read from the fitted curve at half-maximal effect; nearly all actives have a fitted effect of over 55% in size
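Chicken DT40 Tdp1-/- cells stably complemented with human TDP1 were seeded at 400 cells/well in medium containing 20 nM camptothecin, exposed to pin-transferred compounds, and grown at 37 °C for at least 48 hr. Viability was read as ATP luminescence.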
HT1080-NT tox – kills 2HG-producing HT-1080-NT fibrosarcoma cells. HT-1080-NT fibrosarcoma viability, CellTiter-Glo ATP luminescence, 48 h. 360,000 tested, 1.6% active. Potency, µM (series often up to 46.1 µM), inactives show at the top dose activity, negative = less viability, actives largely listed as cytotoxic;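 also: NT is the 2HG producing partner of a matched IDH1 knockdown line; potency is read from the fitted curve at half-maximal effect; 0% = DMSO-treated cells and -100% = media-only wells without cells; nearly all actives have a fitted effect of over 55% in size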
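Viability of the 2HG-overproducing fibrosarcoma line after 48 hours of compound exposure at 37 degrees C was determined by luminescence with CellTiter-Glo, and concentration-effect curves were then fitted and categorized.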
TDP1 cell noCPT – qHTS for Inhibitors of human tyrosyl-DNA phosphodiesterase 1 (TDP1): qHTS in cells in absence of CPT | DT40 Tdp1-/- hTDP1 cells, no CPT, ATP luminescence, 48 h | Potency, µM (top dose mostly 46.2 µM), for the others: at the highest dose activity change, negative = growth inhibition, actives largely listed as inhibitors | 420,000 tested, 15% active | AID 686978, 2013; also: potency is read from the fitted curve at half-maximal effect; nearly all actives have a fitted effect of over 55% in size
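Chicken DT40 Tdp1-/- cells complemented with human TDP1, screened without camptothecin (DMSO vehicle only), 400 cells/well. Compounds pin-transferred, cells incubated at 37 °C for at least 48 hr. Growth read as ATP-dependent luminescence (CellTiter-Glo, 30 min at RT).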
An asterisk follows results filed as active; i = inactive; ? = inconclusive; . = no result given; [ ] = remark or other dose. Unless noted, calls follow the shape of the dose curve; as a rule, active = well fitted curve in the direction sought with a large enough effect; inconclusive = small, poorly fitted or top-dose-only effect, or another doubt; inactive = no such curve, though single readings can be large; an effect the other way counts as inactive or inconclusive. Unless noted, % is scaled to controls: 0 for no effect and ±100 for the full control effect.

SMILES	IL-1B inflam inh	HT1080 IDH1KD tx	ALOX12 inh	DT40 TDP1 CPT	HT1080-NT tox	TDP1 cell noCPT
O=C(/C=C/c1ccc(F)cc1)Nc1nc2n(n1)C(c1ccc(Cl)cc1)C=C(c1ccccc1)N2 (stereo unspecified)	.	.	-0.8%	?	.	14.6µM*
N#Cc1cccc(NC(=O)N2CC[C@@]3(CCCN(C(=O)c4cccc(F)c4)C3)C2)c1	.	.	?	-24.7%	.	20.6µM*
COCc1c(C(=O)NC2=NCCS2)oc2ccccc12	.	.	3.3%	.	.	.
CC1=C(C(=O)c2ccccc2)C(c2cccc(Oc3ccc(Cl)cc3)c2)NC(=O)N1 (stereo unspecified)	.	.	-52.0%	.	.	.
COc1ccc(-c2oc3ccc(C)cc3c(=O)c2O)cc1OC	.	.	.	11.9µM*	.	?
Cc1nc(C)c(-c2ccc(SCC(=O)Nc3ccccc3)nn2)s1	i	-21.3%	37.4%	23.1µM*	-12.9%	25.9µM*
COc1cc(CNCCO)ccc1OCCc1ccccc1	-17.5	-23.3%	14.6%	?	-18.7%	25.9µM*
COc1ccc(C2c3c(oc4ccccc4c3=O)C(=O)N2CCCN2CCOCC2)cc1 (stereo unspecified)	6.7	4.8%	.	?	2.7%	23.1µM*
Cn1cc(-c2ccccc2C(N)=O)c(=O)c2cc(Cl)ccc21	24.0	5.3%	0.0%	1.0%	5.4%	-24.0%
COc1ccc(-n2cnc3cc([N+](=O)[O-])ccc32)cc1	-29.1	14.4%	-14.9%	1.8%	7.1%	-17.3%
COc1cccc2c1C(CO)N1C(C#N)C3CC(C(=O)O)C(C1C2)N3C (stereo unspecified)	-115.9*	?	5.0%	0.184µM*	-9.4%	0.206µM*
CC1CCCCC1NC(=O)C1CCC1 (stereo unspecified)	.	.	-18.3%	.	.	.
COc1cc(C(=O)NC(=S)Nc2ccccc2N2CCCC2)cc(OC)c1OC	-9.2	?	?	?	?	20.6µM*
O=C(c1ccccn1)N1CCCC(n2cc(-c3nc(-c4ccccc4)no3)nn2)C1 (stereo unspecified)	.	.	21.8%	.	.	.
O=C(c1cccc(F)c1)N1CCC2(CCCN(c3ccncc3)C2)CC1	.	.	7.2%[57.4 µM]	-5.4%	.	?
O=Cc1c[nH]c2ccccc12	.	.	-31.2%	.	.	.
NC(=O)c1ccc2c(=O)n3c(-c4cccs4)csc3nc2c1	-4.6	12.4%	?	-22.8%	3.9%	-13.7%
COc1ccc(S(=O)(=O)N2CCN(C(=O)c3ccc([N+](=O)[O-])o3)CC2)cc1	-82.2*	?	-34.7%	10.3µM*	?	20.6µM*
CC(Oc1ccccc1)C(=O)Nc1cnc(-c2cccc(Cl)c2)nc1 (stereo unspecified)	.	.	-14.2%	.	.	.
COC(=O)c1ccc(CNC(=O)C2CCC(=O)N(CCCc3ccccc3)C2)cc1 (stereo unspecified)	0.0	-4.1%	9.1%	13µM*	-4.1%	?
Cc1nn2c(N3CCN(C)CC3)cc(C(C)(C)C)nc2c1-c1ccccc1	-86.9*	16.4µM*	?	?	20.6µM*	?
CC(=O)Nc1ccc(NC(=O)CSc2ccc(-c3sc(C)nc3C)nn2)cc1	i	15.3%	0.0%	-22.1%	0.2%	?
CCc1ccc(-n2nc3ccc(NC(=O)c4cc5ccccc5o4)cc3n2)cc1	.	.	-27.9%	?	.	4.61µM*
COc1cc(NC(=O)C2CCN(S(=O)(=O)c3ccc(Cl)cc3)CC2)ccc1N1CCCC1=O	.	.	-14.6%	.	.	.
